# Test results from PubChem BioAssay AID720712 (NMMLSC, 2013).
# Calls of active or inactive are those of the source.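 The calls were made as follows: active = EC50 at most 10 µM with response changing by at least 30 points across doses, from an acceptable curve fit; inactive = the rest.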
# Target: Cell division control protein 42 homolog (Homo sapiens) (UniProt P60953)
# Test: Cdc42 wildtype GTP-binding inhibitors, late-stage follow-up, mechanism study for Ras-family GTPase inhibitor project, biochemical, compound preincubation comparison, flow cytometry beads, Bodipy-FL-GTP (AID 720712)
# Details: GST-Cdc42 beads, EDTA, protocol A; series mostly up to 100 µM
# Chain of Cell division control protein 42 homolog (Homo sapiens) (P60953 whole entry, looked up): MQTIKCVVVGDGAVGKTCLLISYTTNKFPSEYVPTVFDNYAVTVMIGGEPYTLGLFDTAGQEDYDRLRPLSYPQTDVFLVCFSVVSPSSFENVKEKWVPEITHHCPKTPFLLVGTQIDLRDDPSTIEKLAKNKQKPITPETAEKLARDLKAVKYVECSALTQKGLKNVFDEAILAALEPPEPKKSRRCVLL
row,Compound,outcome
1,CC1(C)Cc2c(sc(NC(=S)NC(=O)c3cccc(N=[N+]=[N-])c3)c2C(=O)O)CO1,inactive
2,CC1(C)Cc2c(sc(NC(=S)NC(=O)c3ccc(N=[N+]=[N-])cc3)c2C(=O)O)CO1,inactive
